Assay outcomes deposited in PubChem by National Center for Advancing Translational Sciences (NCATS).
Most compounds without a hit are left out; they make up all but 19% or so of the library.
HT1080NT lethal = kills 2HG-producing HT-1080-NT fibrosarcoma cells. HT-1080-NT fibrosarcoma viability, CellTiter-Glo ATP luminescence, 48 h. Potency, µM (highest dose often 46.1 µM), for inactives: at the top dose activity, negative = less viability, most hits filed as cytotoxic. hit rate 1.6% among 360,000. AID 686970;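 also: NT is the 2HG producing partner of a matched IDH1 knockdown line; potency is read from the fitted curve at half-maximal effect; 0% = DMSO-treated cells and -100% = media-only wells without cells; nearly all actives have a fitted effect of over 55% in size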
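Viability of the 2HG-overproducing fibrosarcoma line after 48 hours of compound exposure at 37 degrees C was determined by luminescence with CellTiter-Glo, and concentration-effect curves were then fitted and categorized.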
HT1080 IDH1KD tx = toxicity to HT-1080 IDH1 knockdown cells (counter line); HT-1080 IDH1 knockdown viability, ATP luminescence, 48 h; Potency, µM (top dose mostly 46.1 µM), for inactives: at the highest dose activity, negative = toxicity, usual class: cytotoxic; hit rate 2% among 360,000; AID 686971;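 also: potency is read from the fitted curve at half-maximal effect; 0% = DMSO wells and -100% = cell-free medium wells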
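Luminescent ATP read-out (CellTiter-Glo, 10 min at room temperature) after 48 h compound exposure at 37 °C gave viability of IDH1-knockdown HT-1080 cells. Activity was normalised to DMSO and cell-free wells, then fitted as concentration-response curves.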
uPA surface inh = blocks generation of uPA at the cell surface. cell surface uPA generation assay, qHTS. Potency, µM (highest dose often 38.3 µM), inactives show top-dose activity change, negative = inhibition, most hits filed as inhibitors. hit rate 0.31% among 330,000. AID 540303; active = well fitted inhibition curve with a large enough effect; inconclusive = small, poorly fitted or top-dose-only effect; inactive = no such curve, though single readings can be large or run the other way; tested in mouse RAW 264.7 cells; also: potency is read from the fitted curve at half-maximal effect; nearly all actives have a fitted effect of over 55% in size
IL1B secr inh = inflammasome signaling inhibition, IL-1 beta readout | AID 743279 | THP-1 LPS/ATP IL-1B secretion, AlphaLISA, 16 h; hits give low values | hit rate 4.7% among 360,000 | activity change, % at 57.5 µM; in the data active = activity change below about -50%; inconclusive = mostly about -30% to -49%
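Secreted IL-1B measured by AlphaLISA bead assay after 16 h compound exposure of THP-1 cells; compounds (final up to 57.5 uM) added 1 h before LPS (250 ng/mL) and ATP (1.25 mM) stimulation; lower signal means less secretion.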
TDP1 cell CPT = growth inhibition of DT40 Tdp1-/-;hTDP1 cells with camptothecin (screen for TDP1 inhibitors); chicken DT40 Tdp1-/-;hTDP1 cells + 20 nM CPT, ATP luminescence, 48 h; Potency, µM (highest dose often 46.2 µM), for the others: at the top dose activity change, negative = growth inhibition, actives largely listed as inhibitors; hit rate 12% among 420,000; AID 686979; also: potency is read from the fitted curve at half-maximal effect; nearly all actives have a fitted effect of over 55% in size
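Cell growth measured by CellTiter-Glo luminescence after a minimum 48 h, 37 C compound exposure with 20 nM CPT in Tdp1-knockout DT40 cells stably expressing hTDP1, seeded 400/well; qHTS titration format.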
DT40 TDP1 no CPT = qHTS for Inhibitors of human tyrosyl-DNA phosphodiesterase 1 (TDP1): qHTS in cells in absence of CPT. DT40 Tdp1-/- hTDP1 cells, no CPT, ATP luminescence, 48 h. AID 686978, 2013. Potency, µM (doses to about 46.2 µM), without a hit: at the top dose activity change, negative = growth inhibition, actives largely listed as inhibitors. hit rate 15% among 420,000; also: potency is read from the fitted curve at half-maximal effect; nearly all actives have a fitted effect of over 55% in size
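Stably hTDP1-transfected Tdp1-null chicken DT40 cells were treated with library compounds minus camptothecin and grown for at least 48 hr at 37 °C, after which cellular ATP was quantified by luminescence.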
Starred values were filed as active, the others as inactive. Unless noted, calls follow the shape of the dose curve; as a rule, active = well fitted curve in the direction sought with a large enough effect; inconclusive = small, poorly fitted or top-dose-only effect, or another doubt; inactive = no such curve, though single readings can be large; an effect the other way counts as inactive or inconclusive. Unless noted, % is scaled to controls: 0 for no effect and ±100 for the full control effect.

Results for CCc1ccc(NC(=O)Cn2c(-c3cncs3)nc3ccccc32)cc1 ?
TDP1 cell CPT: inconclusive; DT40 TDP1 no CPT: 14.6µM*

Results for CCCCCCCCCCCCC[N+](C)(C)Cc1ccccc1 ?
TDP1 cell CPT: 0.651µM*; DT40 TDP1 no CPT: 0.581µM*

How did O=C1c2ccccc2C(c2nnnn2-c2ccc3c(c2)OCCO3)N1Cc1cccs1 (stereo not given) do in these assays?
HT1080NT lethal: 10.4%; HT1080 IDH1KD tx: 6.9%; IL1B secr inh: 0.3; TDP1 cell CPT: inconclusive; DT40 TDP1 no CPT: inconclusive

How did COc1ccc(C2/C=C\CN(C(=O)c3ccc(C)cc3)[C@H](Cc3ccccc3)C(=O)N2Cc2ccc(F)cc2)cc1 (stereo not given in full) do in these assays?
HT1080NT lethal: -7.0%; HT1080 IDH1KD tx: -18.1%; uPA surface inh: -28.2%; IL1B secr inh: 26.9; TDP1 cell CPT: 4.61µM*; DT40 TDP1 no CPT: 5.8µM*

How did O=C(NC1CCN(Cc2ccccc2)CC1)c1ccc(Cn2c(=S)[nH]c3ccc(N4CCOCC4)cc3c2=O)cc1 do in these assays?
HT1080NT lethal: -9.7%; HT1080 IDH1KD tx: -13.5%; uPA surface inh: 0.2%; IL1B secr inh: -14.1; TDP1 cell CPT: inconclusive; DT40 TDP1 no CPT: inconclusive

How did CCN1CCN(CCOc2cccc(Cl)c2Cl)CC1 do in these assays?
HT1080NT lethal: -12.6%; HT1080 IDH1KD tx: -12.4%; uPA surface inh: 5.0%; IL1B secr inh: 2.0; TDP1 cell CPT: inconclusive; DT40 TDP1 no CPT: inconclusive

How did COc1cc(Cl)ccc1OCc1cc(C(=O)NCC(C)c2ccccc2)no1 (stereo not given) do in these assays?
HT1080NT lethal: -3.3%; HT1080 IDH1KD tx: -1.0%; uPA surface inh: 2.0%; IL1B secr inh: 0.0; TDP1 cell CPT: -29.9%; DT40 TDP1 no CPT: -10.5%

Results for CC(C)N(C(=O)[C@H]1C[C@H](CC(=O)NCCc2ccccn2)C(=O)N2CCc3c([nH]c4cc(CCC(=O)N(C)C)ccc34)[C@]12C)C(C)C ?
HT1080NT lethal: 3.8%; HT1080 IDH1KD tx: 2.5%; uPA surface inh: -4.5%; IL1B secr inh: -19.2; TDP1 cell CPT: -12.8%; DT40 TDP1 no CPT: -13.7%

What do the screens show for `CCn1c(=NC(=O)CS(=O)(=O)c2ccc(C)cc2)sc2cccc(OC)c21`?
HT1080NT lethal: 3.2%; HT1080 IDH1KD tx: 1.6%; uPA surface inh: inconclusive; IL1B secr inh: -7.8; TDP1 cell CPT: inconclusive; DT40 TDP1 no CPT: 16.4µM*

How did CC1(CNC(=O)C(=O)NCC2(C)CO2)CO1 (stereo not given) do in these assays?
HT1080NT lethal: 1.7%; HT1080 IDH1KD tx: -17.9%; uPA surface inh: -17.2%; IL1B secr inh: -0.7; TDP1 cell CPT: 0.82µM*; DT40 TDP1 no CPT: 1.64µM*

Results for COC(=O)c1ccc(CNC(=O)c2cc(COc3cncc(Cl)c3)on2)cc1 ?
HT1080NT lethal: -22.6%; HT1080 IDH1KD tx: inconclusive; uPA surface inh: -3.8%; IL1B secr inh: -13.7; TDP1 cell CPT: inconclusive; DT40 TDP1 no CPT: inconclusive

How did CC1=NNC(=O)C1CCC(=O)N/N=C/C(Br)=C/c1ccccc1 (stereo not given) do in these assays?
HT1080NT lethal: 1.6%; HT1080 IDH1KD tx: 1.7%; uPA surface inh: -0.7%; IL1B secr inh: 17.2; TDP1 cell CPT: 2.91µM*; DT40 TDP1 no CPT: 2.06µM*

What do the screens show for `NC(=O)C1CCCNC1` (stereo not given)?
HT1080NT lethal: inconclusive; HT1080 IDH1KD tx: 15.9%; uPA surface inh: 15.8%; IL1B secr inh: -56.8*; TDP1 cell CPT: 8.8%; DT40 TDP1 no CPT: -7.6%

How did C=CCOc1ccc(CC(=O)O)cc1Cl do in these assays?
TDP1 cell CPT: 0.2%; DT40 TDP1 no CPT: 2.3%

Results for Cc1c(C(=O)NCCO)[n+](=O)c2ccccc2n1[O-] ?
TDP1 cell CPT: 5.6%; DT40 TDP1 no CPT: -17.9%

Results for CCCC1Cc2nc(Cl)c(C#N)cc2CO1 (stereo not given) ?
HT1080NT lethal: -1.8%; HT1080 IDH1KD tx: 13.1%; uPA surface inh: -1.1%; IL1B secr inh: 8.6; TDP1 cell CPT: 1.7%; DT40 TDP1 no CPT: -3.0%

How did O=C(NC1CCCCC1)C1c2ccccc2OCC(=O)N1CCc1c[nH]c2ccccc12 (stereo not given) do in these assays?
HT1080NT lethal: 0.0%; HT1080 IDH1KD tx: 25.9µM*; IL1B secr inh: 0.7; TDP1 cell CPT: -21.9%; DT40 TDP1 no CPT: 25.9µM*

Results for CC(C)NC(=O)CN1CCN(C(c2cc3ccccc3o2)c2nnnn2C(C)(C)C)CC1 (stereo not given) ?
HT1080NT lethal: 21.4%; HT1080 IDH1KD tx: 5.0%; IL1B secr inh: 16.2; TDP1 cell CPT: -15.1%; DT40 TDP1 no CPT: -15.7%

What do the screens show for `CCOC(=O)Cc1csc(NC(=O)Cn2c(=O)oc3ccccc32)n1`?
HT1080NT lethal: -5.9%; HT1080 IDH1KD tx: -4.6%; uPA surface inh: 1.4%; IL1B secr inh: -83.8*; TDP1 cell CPT: -29.3%; DT40 TDP1 no CPT: -17.9%

What do the screens show for `O=C(Nc1ccc2c(c1)OCCO2)c1ccccc1`?
HT1080NT lethal: -7.1%; HT1080 IDH1KD tx: -4.8%; uPA surface inh: 0.2%; IL1B secr inh: -25.1; TDP1 cell CPT: -26.8%; DT40 TDP1 no CPT: -25.2%

Results for Cc1cccc(-c2cc(C(=O)Nc3cccnc3)c3ccccc3n2)c1 ?
HT1080NT lethal: -1.7%; HT1080 IDH1KD tx: -15.5%; uPA surface inh: -4.1%; IL1B secr inh: 13.6; TDP1 cell CPT: 20.6µM*; DT40 TDP1 no CPT: inconclusive

How did N#Cc1c(NC(=O)CSc2ncccn2)oc(-c2ccccc2)c1-c1ccccc1 do in these assays?
HT1080NT lethal: -0.6%; HT1080 IDH1KD tx: -2.4%; uPA surface inh: -3.7%; IL1B secr inh: 5.3; TDP1 cell CPT: -6.9%; DT40 TDP1 no CPT: -13.3%

What do the screens show for `CCC(=O)Nc1nnc(S(=O)(=O)N2CCc3ccccc32)s1`?
HT1080NT lethal: 1.3%; HT1080 IDH1KD tx: -3.7%; uPA surface inh: -30.0%; IL1B secr inh: -18.3; TDP1 cell CPT: -17.4%; DT40 TDP1 no CPT: -1.5%

What do the screens show for `O=C(Nc1ccc(F)c(Cl)c1)c1csc([C@H]2C[C@H](O)[C@@H](CO)O2)n1`?
HT1080NT lethal: 1.3%; HT1080 IDH1KD tx: 0.0%; IL1B secr inh: -6.9; TDP1 cell CPT: 20.6µM*; DT40 TDP1 no CPT: inconclusive
